Compounds with a hit are over-represented: about 1.2% of the library has one in this group of screens.
RTF Ca sens inh = cardiac RTF calcium desensitization | hit rate 0.12% among 340,000 | AID 493244 | P19429+P45379 | inhibition, % at 7.15 µM | IANBD-labeled cardiac RTF, Ca2+ fluorescence;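 active means inhibition above the mean inhibition of all tested compounds plus 3 SD, cut at about 17% in these data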;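 further: assay run at fixed EC70 calcium of 1.6 mM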
BCLXL inh = blocks human Bcl-xL binding to Bim BH3 peptide | Q07817 | GST-Bcl-xL / FITC-Bim BH3 peptide fluorescence polarization | inhibition, % at 10.9 µM | hit rate 0.7% among 320,000;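 active means inhibition above the mean of all tested compounds plus 3 SD, cutoff set per campaign, cut at about 30% in these data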;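 further: inhibitors lower millipolarization by displacing the labeled peptide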
E coli Lon inh = inhibitors of E. coli Lon protease; inhibition, % at 7.94 µM; hit rate 0.42% among 360,000; P0A9M0; purified E. coli Lon protease, fluorescence polarization; AID 602123; in the data active means inhibition above about 13%, passing the limit was not always enough
RTF Ca sens act = increases calcium sensitivity of human cardiac regulated thin filaments. activation, % at 7.2 µM. IANBD-labeled TnC RTF fluorescence at EC20 calcium; 0% EC20 calcium, 100% full calcium. hit rate 0.24% among 340,000. P19429+P45379. AID 493008;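 active means activation above the mean over all tested compounds plus 3 SD, cut at about 30% in these data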;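 further: rise in fluorescence read as greater calcium sensitivity of cardiac thin filaments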
GLD-1 RNA inh = GLD-1-TGE RNA interaction inhibition (C. elegans) | Q17339 | purified GLD-1 + fluorescein TGE RNA, fluorescence polarization | inhibition, % at 5.96 µM | hit rate 0.44% among 320,000 | AID 2280;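 active means percent inhibition above a per-plate cutoff, the plate mean of test compounds plus 3 SD, cut at about 30% in these data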
Target sequence (Q17339 whole entry, looked up): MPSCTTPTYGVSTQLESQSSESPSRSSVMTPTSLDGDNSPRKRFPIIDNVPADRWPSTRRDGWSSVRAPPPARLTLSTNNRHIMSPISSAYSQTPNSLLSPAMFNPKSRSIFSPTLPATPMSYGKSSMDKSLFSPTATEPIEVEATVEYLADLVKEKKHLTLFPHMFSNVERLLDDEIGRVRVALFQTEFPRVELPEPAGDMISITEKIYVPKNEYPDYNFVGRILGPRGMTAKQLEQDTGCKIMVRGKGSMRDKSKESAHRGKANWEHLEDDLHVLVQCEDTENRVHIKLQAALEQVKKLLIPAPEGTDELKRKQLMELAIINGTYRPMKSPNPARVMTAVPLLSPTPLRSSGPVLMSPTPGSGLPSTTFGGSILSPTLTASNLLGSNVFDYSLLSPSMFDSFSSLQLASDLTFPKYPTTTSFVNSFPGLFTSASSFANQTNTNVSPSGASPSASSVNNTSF
RTF inh confirm = cardiac RTF calcium sensitivity inhibition, confirmation. shares compounds with RTF Ca sens inh. reconstituted cardiac thin filaments, calcium sensitivity fluorescence. inhibition, % at 7.15 µM. hit rate 8% among 360. AID 504635; in the data active means inhibition above about 18%
eLon confirm = E. coli Lon inhibition confirmation; purified E. coli Lon, fluorescence polarization; shares compounds with E coli Lon inh; hit rate 31% among 1,400; inhibition, % at 7.94 µM; in the data active means inhibition above about 16%
A number is an active result; 0 = inactive; - = no result given; + = active, no number.

SMILES	RTF Ca sens inh	BCLXL inh	E coli Lon inh	RTF Ca sens act	GLD-1 RNA inh	eLon confirm	others
NS(=O)(=O)c1cc(C(=O)NC2CCSc3ccccc32)ccc1Cl (stereo not given)	31	34	18	0	0	17	RTF inh confirm=0
N#C/C(=C(/O)c1cccs1)c1nc2ccccc2[nH]1	0	0	16	0	0	0
CCCCc1nc2cc(C(=O)N3CCN(c4cnccn4)CC3)ccc2o1	0	0	85	0	0	0
CC(=O)O[C@@H]1[C@H](OC(=O)CC(C)C)c2c(ccc3ccc(=O)oc23)OC1(C)C	0	0	113	0	0	0
CSc1ncccc1C(=O)N1CCN(S(=O)(=O)c2ccc(C)cc2)CC1	0	0	17	0	0	0
CCN(CC)S(=O)(=O)c1cc(NC(=O)CN2CCN(c3ccccn3)CC2)ccc1C	0	0	0	0	0	-
O=C(NN1S(=O)(=O)c2ccccc2S1(=O)=O)c1ccc(Br)cc1	0	0	0	0	0	-
CCc1nc2ccc(C(=O)NCc3ccc(OC)cc3)cn2c1N(C)Cc1ccc(OC)cc1	-	-	0	-	-	-
CCNC(=O)c1c(C)nc2ccccn12	0	0	16	0	0	0
O=C1CCC/C(=N\NC(=O)c2ccc(COc3cccc4cccnc34)cc2)C1	0	0	37	0	49	0
CC(=O)Nc1ccc(NC2=CC(=O)c3ccccc3C2=O)cc1	0	0	0	0	0	-
CCOc1ccc(C(=O)COC(=O)c2cc([N+](=O)[O-])ccc2N2CCOCC2)cc1	0	0	0	0	0	-
O=S(=O)([O-])C/C(=C\c1ccc(Cl)cc1)c1cc[n+](CCO)cc1	0	0	0	0	0	-
Cc1cccc(NC(=O)NCC(F)(F)F)n1	0	0	27.0	0	0	0
O=[N+]([O-])c1ccc(Cc2ccc([N+](=O)[O-])cc2)cc1	0	-	0	0	-	-
COc1ccc(Oc2nc(C)cc(C)c2S(=O)(=O)c2ccc(C)cc2)cc1	0	0	18	0	0	0
Cc1cccc(C(=O)NN2S(=O)(=O)c3ccccc3S2(=O)=O)c1	0	0	17	0	0	0
Cc1ccc(CNc2ncc(-c3ccc4c(c3)OCO4)n2C)cc1	0	0	0	0	0	-
COc1cccc(/C=C/C(=O)c2ccc3c(c2)OCCO3)c1OC	0	0	20.1	0	0	0
CCCCC(=O)Nc1ccc(C(N)=O)cc1	0	0	0	0	0	-
CCN(CC)S(=O)(=O)c1cc(NC(=O)COC(=O)c2c(C)noc2C)ccc1C	0	0	0	0	0	-
O=C(O)CC(SCC(=O)Nc1ccc(S(=O)(=O)N2CCCC2)cc1)C(=O)O (stereo not given)	0	0	17	0	0	0
Oc1ccc(N2CCN(c3ncnc4sc(-c5ccccc5)cc34)CC2)cc1	0	-	0	0	-	-
CN(CC(=O)Nc1ccccc1Cl)C(=O)COC(=O)c1cc(S(=O)(=O)N(C)C)ccc1N1CCCC1	0	0	0	0	0	-
Cc1cc(C)c[n+](-c2[nH]c(=O)sc2/C=N/NC([S-])=Nc2ccccc2)c1	0	129	70	75	117	76
SMILES	RTF Ca sens inh	BCLXL inh	E coli Lon inh	RTF Ca sens act	GLD-1 RNA inh	eLon confirm	others
COc1ccccc1CCNC(=O)C(=O)NCC1OCCN1S(=O)(=O)c1ccc(Cl)cc1 (stereo not given)	0	0	16	0	0	0
CCN1CCN(C(=O)NC2CCCCC2)CC1	0	0	45	0	0	0
CN1CCCC(OC(=O)c2cc(Br)ccc2Cl)C1 (stereo not given)	0	0	0	0	0	-
CC(=O)c1c(C)[nH]c(C(=O)CSc2nnc(-c3ccccc3)n2Cc2ccc3c(c2)OCO3)c1C	0	0	18	0	0	0
COc1ccc(/C(C)=N/NC(=O)CNC(=O)/C=C/c2ccccc2OC)cc1	0	0	0	0	0	-
CCN(CC)C(=O)Cn1cnc2ccccc2c1=O	0	0	0	0	0	-
Cn1c(=O)c2c(ncn2CC(=O)OCC(=O)Nc2ccc(Cl)cc2)n(C)c1=O	0	0	0	0	0	-
CCc1ccc[n+](-c2[nH]c(=O)sc2/C=N/N=C(\N)[O-])c1	0	0	0	0	0	-
CC1=NN(C(N)=S)C(=O)C1N=Nc1ccccc1O (stereo not given)	0	0	19	0	0	26
C(/C=C/c1ccccn1)=C\c1ccccc1	0	0	36	0	0	0
CN(C)CCCN1C(=O)C2CCc3[nH]c4ccccc4c3C2C1=O (stereo not given)	19	0	24	0	0	0	RTF inh confirm=0
COc1ccc2ccccc2c1C(O)c1nccn1C (stereo not given)	0	173	55	84	145	168
COc1ccccc1C(=O)Oc1ccc2c(c1)O/C(=C\c1ccncc1)C2=O	0	123	28	35	101	49
COc1ccc(SC[C@H](CC(C)C)N2CCN(C)CCC2=O)cc1	0	0	0	0	0	-
COc1ccccc1N(CC(=O)NCc1ccccn1)S(C)(=O)=O	0	0	0	0	0	-
Cc1noc(C)c1S(=O)(=O)N(CC(=O)NCc1ccccc1)c1ccc(C(C)C)cc1	0	0	0	0	0	-
Cn1c(=O)c(N)c2c3c(c(Br)ccc31)C(=O)c1ccccc1-2	0	+	+	+	+	+
CCc1ccc[n+](-c2[nH]c(=O)sc2/C=N/NC([S-])=Nc2ccccc2)c1	0	122	105	85	108	129
Cc1c2ccccc2nc2c(F)c(NC(C)C)c(F)c(F)c12	0	122	107	0	119	194
c1coc(CNC2CCCCCCC2)c1	18	0	0	0	0	-	RTF inh confirm=0
Cc1nc(N2CCOCC2)sc1C=O	0	0	20	0	0	0
O=C(COc1ccccc1F)Nc1nnc(C2CCCC2)s1	0	0	0	0	0	-
O=C(CSc1nc2cc(Cl)ccc2s1)NCC1CCCO1 (stereo not given)	0	-	0	0	0	-
CC1CCCC(C)N1C(=O)COc1ccc(C(=O)Nc2ccccc2N2CCOCC2)cc1 (stereo not given)	0	0	19.6	0	0	0
CCCc1nn(C)c(C(=O)Nc2cccc(C)c2)c1Cl	0	0	0	0	0	-
Oc1ccc(NC(=S)N=Nc2c(O)[nH]c3ccccc23)cc1	0	0	18.1	0	0	20.9
Cc1cccc(CSc2nc(N)c(C#N)c(-c3cccs3)c2C#N)c1	0	0	0	0	0	-
O=C(N/N=C/c1ccccn1)c1cc(Br)ccc1O	0	-	0	0	-	-
NS(=O)(=O)c1ccc(N2N=C(c3ccccc3)CC2c2ccccc2Br)cc1 (stereo not given)	0	-	0	0	-	-

Screens (PubChem BioAssay)
